Results on 17 sequences are retold here after the OligoGym collection.
Further: reference of the scale not given here.

In one test the target is PRAMEF6. Briefly: pooled miR-30 sensor sort-seq; sequence = guide strand. Particulars: shRNA.
Sequence TCAGCATCATAACTCTCCCGGG gave a sensor-assay potency score (higher = more potent) of -0.662.
The sequence TTAGTTATTGTGAGGACCTTTA came in with a sensor-assay potency score (higher = more potent) of -0.654.
In turn, TTGGAGGCAGCACAGCTTGAGG yielded a sensor-assay potency score (higher = more potent) of -1.39.
TTTTGGAGGCAGCACAGCTTGA gave a sensor-assay potency score (higher = more potent) of -1.46.
Turning to TACAGCTCCACGCATAAGTTTT, the sensor-assay potency score (higher = more potent) is -1.43.
TTGGGTAAGCAGTGCATCCAGC displayed a sensor-assay potency score (higher = more potent) of -0.474.
ATCAGCATCATAACTCTCCCGG: the sensor-assay potency score (higher = more potent) is -0.511.
Regarding TATTGTGAGGACCTTTAACGAG, the sensor-assay potency score (higher = more potent) was -1.02.
The sequence TTGGACAGTCCTGCACTGGTGT showed a sensor-assay potency score (higher = more potent) of -0.525.

For another test, the target named is PRB2. Described as above. As to conditions: shRNA.
For AGGAGATCGAGAACTTCGGGAC, the sensor-assay potency score (higher = more potent) is -1.14.
Sequence TTCGGGACTTGCTGCCTCCTTG came in with a sensor-assay potency score (higher = more potent) of -0.944.
As to ACTTGTTGTCTCCTTGTGGGGG, the sensor-assay potency score (higher = more potent) is -0.828.
TTGAGGCTGGTTGCCTCCTTGT returned a sensor-assay potency score (higher = more potent) of -1.75.
GAGGAGATCGAGAACTTCGGGA gave a sensor-assay potency score (higher = more potent) of -0.989.
In turn, TTGTTGTCTCCTTGTGGGGGTG returned a sensor-assay potency score (higher = more potent) of -1.06.
In the case of TTCGGGACTTGTTGTCTCCTTG, the sensor-assay potency score (higher = more potent) is -0.146.
Turning to TTGGGACTTGTTGTCTCCTTGT, the sensor-assay potency score (higher = more potent) is -0.258.
